Compounds without any hit were thinned out: in the full panel of roughly 83,000, 20% have a hit.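 Assay: single dose, 48 h. Readout: percent growth (0 = no net growth; negative = cell death). Active: <10.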 Values without a mark were called inactive. Active and inactive are the calls of the source.
Experiments:
Assay in all cases: NCI-60 one-dose screen, 48 h (100 = growth as untreated, 0 = no growth, -100 = all killed)
Conditions in all cases: 10 µM unless noted
[1] = test system: NCI-H23 lung
[2] = test system: NCI-H226 lung
[3] = test system: NCI-H322M lung
[4] = test system: HOP-62 NSCLC
[5] = test system: NCI-H460 lung
[6] = test system: HOP-92 NSCLC
[7] = test system: NCI-H522 lung
[8] = test system: A549/ATCC NSCLC
[9] = test system: 786-0 renal
[10] = test system: COLO 205 colon
[11] = test system: DU-145 prostate
[12] = test system: K-562 leukemia
[13] = test system: MALME-3M melanoma
[14] = test system: MDA-MB-231 breast
[15] = test system: RXF 393 renal
[16] = test system: SF-268 CNS
[17] = test system: SF-295 CNS
[18] = test system: SF-539 CNS
[19] = test system: UACC-257 melanoma
[20] = test system: M14 melanoma

Row | SMILES | growth [1] | growth [2] | growth [3] | growth [4] | growth [5] | growth [6] | growth [7] | growth [8] | growth [9] | growth [10] | growth [11] | growth [12] | growth [13] | growth [14] | growth [15] | growth [16] | growth [17] | growth [18] | growth [19] | growth [20]
1 | FC(F)(F)c1ccc(-c2cn3nc(-c4c[nH]c5ccc(Br)cc45)sc3n2)cc1 | 85.8% | 79.1% | 85.5% | 99.4% | 100% | 88% | 91.6% | 99% | 106% | 91.8% | 107% | 97.9% | 90.4% | 88% | 118% | 113% | 95.2% | 101% | 107% | 101%
2 | COc1ccc2c(c1)c(-c1nonc1-c1cn(C)c3ccccc13)cn2C | 27.9% | 27.3% | 42.2% | 33.1% | 16.3% | 47.8% | 9.96% (active) | 30.3% | 44.2% | 17.7% | 14.7% | 10.5% | 51.9% | 28.4% | -9.91% (active) | 63% | 32% | -9.13% (active) | 66.5% | 24.4%
3 | CCOc1cc2ncc(C#N)c(Nc3ccc(OCc4cccc(F)c4)c(Cl)c3)c2cc1NC(=O)CC1CCSS1 (stereo not given) | 47.4% | 56.1% | 6.49% (active) | 14.9% | -56.6% (active) | 66.7% | 58.2% | -69.7% (active) | 88.5% | 32.2% | -24.9% (active) | 10.5% | 56.5% | 14.5% | 50.2% | -22.3% (active) | 91.3% | 49.9% | 64.8% | -68.5% (active)
4 | Cc1ccccc1COc1ccc(-c2onc(C)c2-c2ccc(Cl)cc2)cc1 | 73.8% | 57.2% | 97.6% | 51.6% | 54.7% | 72.6% | 25.5% | 49.3% | 75.5% | 71% | 77.4% | 14.4% | 59.8% | 90.8% | 70.2% | 75.6% | 49.4% | 63.5% | 70.9% | 32.2%
5 | CCCc1cc(=O)n2c(C(=O)Nc3cccc(C(=O)OCC)c3)c(C(=O)Nc3ccc(F)cc3)sc2n1 | 79.8% [30 µM] | 89% [30 µM] | 97.3% [30 µM] | 36.6% [30 µM] | 23% [30 µM] | -31.5% [30 µM] (active) | 65% [30 µM] | 3.58% [30 µM] (active) | 15.1% [30 µM] | 72.9% [30 µM] | 79.9% [30 µM] | 79.7% [30 µM] | 71.9% [30 µM] | 47% [30 µM] | -27.2% [30 µM] (active) | 57.5% [30 µM] | 44.5% [30 µM] | 33.9% [30 µM] | 64.5% [30 µM] | 75.2% [30 µM]
6 | Cc1ccc2c(C(C[N+](=O)[O-])c3ccccc3)c(-c3ccccc3)[nH]c2c1 (stereo not given) | 39.4% [9.5 µM] | 35.3% [9.5 µM] | 41.7% [9.5 µM] | 20.2% [9.5 µM] | 12.2% [9.5 µM] | 25.8% [9.5 µM] | -37.8% [9.5 µM] (active) | 28.6% [9.5 µM] | 30.8% [9.5 µM] | 9.02% [9.5 µM] (active) | 30.3% [9.5 µM] | 10.9% [9.5 µM] | 44.7% [9.5 µM] | 37.2% [9.5 µM] | 5.65% [9.5 µM] (active) | 35.2% [9.5 µM] | 9.43% [9.5 µM] (active) | 8.82% [9.5 µM] (active) | 27.6% [9.5 µM] | 22.3% [9.5 µM]
7 | CCn1c(O)c(/C=N/NC(=O)C(C)c2ccc(CC(C)C)cc2)sc1=S (stereo not given) | 39.2% | 31.1% | 37.6% | 22.9% | 7.24% (active) | 39.9% | -11.6% (active) | 21.8% | 17.8% | 15.3% | 22.1% | 9.15% (active) | 64.3% | 35.4% | 9.92% (active) | 32.9% | 15.8% | -13.5% (active) | 51.9% | 6.26% (active)

Source: PubChem BioAssay (NCI)
